Source: PubChem BioAssay (National Center for Advancing Translational Sciences (NCATS))
DT40 TDP1 no CPT = qHTS for Inhibitors of human tyrosyl-DNA phosphodiesterase 1 (TDP1): qHTS in cells in absence of CPT; DT40 Tdp1-/- hTDP1 cells, no CPT, ATP luminescence, 48 h; Potency, µM (doses to about 46.2 µM), most hits filed as inhibitors; AID 686978, 2013; 420,000 tested, 15% active; note: nearly all actives have a fitted effect of over 55% in size
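Chicken DT40 Tdp1-/- cells complemented with human TDP1, screened without camptothecin (DMSO vehicle only), 400 cells/well. Compounds pin-transferred, cells incubated at 37 °C for at least 48 hr. Growth read as ATP-dependent luminescence (CellTiter-Glo, 30 min at RT).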
MCF10A rereplic = A quantitative high throughput screen for small molecules that induce DNA re-replication in MCF 10a normal breast cells; MCF 10A DNA re-replication, Hoechst nuclear intensity, 48 h; Potency, µM (top dose mostly 46.1 µM), usual class: activators; 350,000 tested, 2.9% active; note: nearly all actives have a fitted effect of over 50% in size
IL-1B inflam inh = qHTS for Inhibitors of Inflammasome Signaling: IL-1-beta AlphaLISA Primary Screen. THP-1 LPS/ATP IL-1B secretion, AlphaLISA, 16 h; active compounds read low. activity change, % at 57.5 µM. 360,000 tested, 4.7% active. AID 743279, 2014; in the data active = activity change below about -50%; inconclusive = mostly about -30% to -49%
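THP-1 cells pretreated 1 hr with compounds (up to 57.5 uM final), then stimulated with LPS (250 ng/mL final) plus ATP (1.25 mM final); secreted IL-1B measured by AlphaLISA after 16 hr, decreased signal indicating inhibition.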
TDP1 cell CPT = qHTS for Inhibitors of human tyrosyl-DNA phosphodiesterase 1 (TDP1): qHTS in cells in presence of CPT | chicken DT40 Tdp1-/-;hTDP1 cells + 20 nM CPT, ATP luminescence, 48 h | 420,000 tested, 12% active | Potency, µM (titrated, usually from 46.2 µM), most hits filed as inhibitors | AID 686979, 2013; note: nearly all actives have a fitted effect of over 55% in size
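Cell growth measured by CellTiter-Glo luminescence after a minimum 48 h, 37 C compound exposure with 20 nM CPT in Tdp1-knockout DT40 cells stably expressing hTDP1, seeded 400/well; qHTS titration format.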
Chronic BCR inh = qHTS Assay to Find Inhibitors of Chronic Active B-Cell Receptor Signaling | Potency, µM (highest dose often 46.1 µM), hits mostly inhibitors | ABC-DLBCL IkBa-CBG/CBR reporter, luminescence ratio, 4 h | 340,000 tested, 0.05% active; active = well fitted inhibition curve with a large enough effect in the signal ratio, with a control signal flat, not every such curve was filed as active; inconclusive = small, poorly fitted or top-dose-only effect, or effect the other way, or a change in a side signal; the % refers to the signal ratio
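Doxycycline induced both beetle luciferases in TMD8 lymphoma cells; IKK-driven degradation limits the IkappaBalpha-fused green signal, while red luminescence normalises for cell number and nonspecific effects. Compounds tested up to 46 uM, 4 hrs.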
SW480 rereplic = A quantitative high throughput screen for small molecules that induce DNA re-replication in SW480 colon adenocarcinoma cells. SW480 DNA re-replication, Hoechst DNA content imaging, 48 h. Potency, µM (doses to about 46.1 µM), hits mostly activators. 340,000 tested, 1.8% active. AID 624297, 2012; note: nearly all actives have a fitted effect of over 55% in size
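Quantitative HTS format with DMSO vehicle controls; 48 hr drug incubation at 37 C, then 40 min Hoechst staining and scanning imager measurement at 405 nm excitation.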
A number is an active result; - = inactive; ? = inconclusive; . = no result given; [ ] = dose if it differs, or a comment. The list is not random: actives were taken first. Their share in the collection is about 19%. Unless noted, calls come from the whole dose curve; as a rule, active = well fitted curve in the direction sought with a large enough effect; inconclusive = small, poorly fitted or top-dose-only effect, or another doubt; inactive = no such curve, though single readings can be large; an effect the other way counts as inactive or inconclusive.

SMILES	DT40 TDP1 no CPT	MCF10A rereplic	IL-1B inflam inh	TDP1 cell CPT	Chronic BCR inh	SW480 rereplic
COc1cccc(NC(=O)N2CCC(n3c(C)nc4cccnc43)CC2)c1	-	.	.	-	.	.
CSc1cccc(NC(=O)OC2CCCCCCCCCCC2)c1	21µM	-	-	?	?	-
O=c1[nH]c(=S)[nH]c2c1C(c1ccc(Cl)cc1)OC(C1CCCCC1)C2 (centres undefined)	?	.	-	?	.	.
COc1ccc(N2C(=O)[C@@H]3[C@H](C2=O)[C@H]2c4ccccc4C=CN2[C@@H]3C(C)=O)cc1	16µM	?	-	?	-	-
Cn1nc(C(F)(F)F)c2cc(NC(=O)OCc3ccc(F)cc3)sc21	-	?	-86.5	-	?	-
COCCNC(=O)c1ccc(NC(=O)N2CCCCc3ccccc32)cc1	-	.	.	-	.	.
Cc1ccc(C)c(C(O)c2ncc(-c3cccc(C(F)(F)F)c3)[nH]2)c1 (centres undefined)	?	.	-54	?	.	.
CC(=O)c1nnn(-c2nc(N)nc(N(c3ccccc3)c3ccccc3)n2)c1C	14.6µM	-	-	29.1µM	-	-
Cc1noc(C)c1CCC(=O)N1CCOc2ccc(CN3CCN(c4ccccn4)CC3)cc2C1	?	.	.	-[9.04 µM]	.	.
COc1ccc(-c2noc(CSc3nc(-c4ccccc4)cc(=O)[nH]3)n2)cc1OC	-	?	-	-	?	-
CN(C)c1ncnc2c1ccn2C1OC(CO)C(O)C1O (centres undefined)	8.2µM	2.31µM	-	3.26µM	.	14.6µM
COc1ccc(Nc2nc3c(S(=O)(=O)c4ccccc4)nnn3c3ccc(Cl)cc23)cc1OC	-	.	.	-	.	.
COc1cc(/C=C(/C(=O)c2cccs2)c2nc3ccccc3[nH]2)cc(OC)c1O	16µM	16µM	-98	?	?	23µM
COCCCN1C(=O)N(c2ccccc2)C(=O)C1CC(=O)Nc1ccc(F)cc1 (centres undefined)	-	-	-	?	-	-
O=C(Cc1ccc(-n2c(=O)c3ccccc3n(Cc3ccccc3F)c2=O)cc1)NCC1CCCO1 (centres undefined)	?	?	-	-	?	-
O=C(NCCN1CCN(c2ccc([N+](=O)[O-])cc2)CC1)NCc1ccccc1	8.2µM	?	-	?	-	-
CC1CCN(C(=O)C2COc3ccccc3C2)CC1 (centres undefined)	-	.	.	-	.	.
CCOC(=O)CC(S(=O)(=O)c1ccccc1)S(=O)(=O)c1ccccc1	0.65µM	.	?	0.58µM	.	.
Cc1ccc(CN2CCN(/N=C/C(Br)=C\c3ccccc3)CC2)cc1	4.11µM	-	.	?	-	?
CCN(C(=O)c1cc2c(=O)n3cccc(C)c3nc2n1CCCOC)C1CCCCC1	16µM	18µM	-	21µM	?	29µM
COc1cc(C(C)=O)ccc1Oc1cc(NN2CCCCC2)c([N+](=O)[O-])cc1[N+](=O)[O-]	?	-	-	23µM	?	-
CCOC(=O)C1=NNC(C(=O)c2ccc(Cl)cc2)C1c1ccccc1 (centres undefined)	-	?	-	-	-	-
Cc1nn(CC(=O)NCCc2ccc(Cl)cc2)c(=O)c2cc3cc(F)ccc3n12	-	.	.	-	.	.
O=C(CSc1nc2c(sc3ccccc32)c(=O)n1CCCN1CCCC1)NCc1ccco1	-	?	-70	-	-	-
Cn1c(-c2ccccc2)c(CCO)c2ccccc21	-	-	-	-	-	-
SMILES	DT40 TDP1 no CPT	MCF10A rereplic	IL-1B inflam inh	TDP1 cell CPT	Chronic BCR inh	SW480 rereplic
O=C1N(c2ccccc2)C[C@@H]2C[C@@H](c3cc4ccccc4o3)N3CCC[C@@]123	23µM	?	-103	-	-	?
COc1cc(C(=O)OCC(C)=O)ccc1OCc1c(C)noc1C	?	21µM	-	?	-	16µM
COc1cccc(NC(=O)c2cc(-c3cccnc3)nc3c(Cl)cccc23)c1	?	?	-	?	-	-
Cc1ccc(N(CC(=O)NC2CCCC2)C(=O)CCC(=O)Nc2nccs2)c(C)c1	?	-	-54	-	-	-
COc1cc(/C=N\NC(=O)C2COc3ccccc3O2)cc(OC)c1O (centres undefined)	-	-	-71	-	-	-
CN(Cc1ccco1)C(=O)c1cccc(S(=O)(=O)N2CCN(Cc3ccccc3)CC2)c1	?	.	-	?	.	.
NS(=O)(=O)c1ccc(CCNC(=O)/C=C/c2ccc([N+](=O)[O-])cc2)cc1	14.6µM	-	-	?	-	-
CCCCn1c(N)c(N(CCOC)C(=O)c2ccc(-c3ccc(C(C)=O)cc3)o2)c(=O)[nH]c1=O	-	-	-	-	-	-
CN(C)c1ccc(/C=N/N=C2/NC(=O)/C(=C/c3ccc([N+](=O)[O-])cc3)S2)cc1	16µM	?	-	?	?	-
COc1cccc(N2CCN(CC(=O)Nc3ccccc3C(=O)NCc3ccccc3)CC2)c1	16.4µM	-	-	?	-	-
CCn1c(C(=O)N2CCC(C(=O)N3CCN(c4ccccn4)CC3)CC2)cc2sccc21	26µM	-	-	?	-	-
COc1ccc(NC(=O)CCC(=O)c2ccc(Cl)cc2)cn1	-	-	-	-	-	-
Cc1ccc(NS(=O)(=O)c2ccc(Cl)c(NC(=S)NC(=O)C3CCCCC3)c2)cc1Cl	?	8.2µM	-76.9	23.1µM	?	-
O=C(CCNC(=O)c1ccccc1Cl)NCCC1=CCCCC1	-	-	-	-	?	-
Cc1ccc(S(=O)(=O)CCSc2n[nH]c(=O)n2-c2ccccc2)cc1	?	-	?	-	-	-
Cc1noc(C)c1COc1ccc(C(=O)OCC(=O)Nc2ccc(C(=O)N(C)C)cc2)cc1	-	-	-	-	-	-
CCOc1ccc(N(C)C(=O)c2oc(=O)c3ccccc3c2-c2ccccc2)cc1	15µM	.	.	18µM	.	.
COc1cccc(C(=O)/C=C/c2ccc(SC)cc2)c1	?	?	-	?	?	?
COC(=O)C1=C(C)NC(=O)NC1c1ccc(OC)c(OC)c1 (centres undefined)	-	.	-	-	.	.
CCOC(=O)c1ccc(NC2=CC(c3ccc(F)cc3)N(c3ccc(C(=O)OCC)cc3)C2=O)cc1 (centres undefined)	18µM	.	.	16µM	.	.
O=C(Nc1ccc(Cl)cc1)c1ccc(Br)cc1F	?	-	-	-	?	-
